For this experiment, the target named is AMP-activated protein kinase, AMPK (Homo sapiens) (UniProt P54646+O43741+P54619+Q9UGJ0+Q9Y478+Q13131+Q9UGI9). Put plainly: AMP-dependent Kinase enzyme assay. An in vitro enzyme assay that detects ADP turnover that is directly proportional to AMPK activity. This uses naive AMPK that is activated during the assay with MK-8722. In kind it is functional. Details: scale not given: direction of the effect not stated beside the values. The note with it: 30 µM.
Regarding `NC(=O)NC1(C(=O)N2CCc3c(Cl)cccc3C2)CCCCC1`, the Percent Effect is -3.74%. Under `CCC(=O)Nc1ccc(F)cc1OC` stands -10.1%.

Turning to `Cn1cc(CN2CCOC(c3cccc(-c4cncnc4)n3)C2)cn1` (centres undefined), the Percent Effect was 11.3%. For `CC(=O)N1CCCC1CCc1ccnc(-c2cncnc2)c1` (centres undefined), the Percent Effect turned out to be 22.4%.

Regarding `CCN(Cc1ccc2c(c1)OCO2)c1ncc(S(N)(=O)=O)s1`, the Percent Effect came to 1.52%. As to `Cc1ccc(N2CC[C@@]3(O)CCN(S(C)(=O)=O)C[C@H]3C2)nn1`, the Percent Effect was 0.414%.

Turning to `Cc1cc(C)c(-n2cccn2)c(CN2CCOCC(CN(C)C)C2)c1` (centres undefined), the Percent Effect was -0.542%.

On to `CCc1c(C)nn2c(O)cc(C3CCN(C(=O)c4ccn(C)n4)C3)nc12` (centres undefined), for which the Percent Effect was -4.46%. Then `CC(Cn1cncc1-c1cnn(Cc2ccccc2)c1)N1CCCCC1` (centres undefined), with 7.07%. Take `Cn1c(N)nnc1SCc1c(F)cccc1Br`: the Percent Effect amounted to 4.93%. As to `CC1(C)CN(c2cc(C3CC3)ncn2)C[C@]1(C)O`, the Percent Effect was found to be 30.7%. For the molecule `CN1CCN(c2ncc(CNCCCc3cccc(F)c3)cn2)CC1`, the Percent Effect came out at 4.72%. On to `Cc1ccc(OCc2occc2C(=O)N2CCOC(C(=O)O)C2)cc1` (centres undefined), for which the Percent Effect amounted to 2.93%. Regarding `Cc1ccccc1SCC(=O)NC1CCC(O)CC1` (centres undefined), the Percent Effect was 0.736%.

With `Cc1nc(CCN(C)C(=O)CN2CCCCCC2)no1`, the Percent Effect came out at 1.14%. Then `CSc1ccc(C)c(C(=O)Nc2c(C(N)=O)n[nH]c2C)c1`, with 3.27%; and `CCC(CNC(=O)CCn1cncn1)N1CCc2ccccc2C1` (centres undefined), with 1.86%; and `CC(C)Cn1ncc(C(=O)NS(=O)(=O)c2ccccc2)c1C1CC1`, with 4.86%. Take `NC(=O)CC1CCCN(c2cncc(OCc3ccccc3)n2)C1` (centres undefined): the Percent Effect came to 20.7%. Then `Cc1ccc(S(=O)(=O)N(CCO)C2CC2)cc1N(C)C`, with -7.34%; and `Cc1cc(CNS(=O)(=O)CCCC#N)ccc1N(C)C`, with -7.86%. Turning to `O=S(=O)(c1cn[nH]c1)N1CCC(O)(CN2CCC(F)(F)CC2)C1` (centres undefined), the Percent Effect was 9.16%. With `CCN(C(=O)CS(=O)(=O)c1cc(OC)c(OC)cc1C)C1CC1`, the Percent Effect worked out at 19.2%. In the case of `O=C(Cn1ccc(-c2ccccc2)n1)N1CCN(C(=O)C2CC2)CC1`, the Percent Effect was -3.88%. Consider `CC(C)c1nnc(CN2CC(n3cccn3)Cc3ccccc32)o1` (centres undefined), for which the Percent Effect is -5.15%. Turning to `CCOC(=O)NC1CCCN(c2cncc(Br)c2)C1` (centres undefined), the Percent Effect stood at 15.7%. Regarding `O=C(c1cnccn1)N1CCCC(C2=Nc3ccccc3S(=O)(=O)N2)C1` (centres undefined), the Percent Effect turned out to be 22%. Regarding `Fc1cccc(CN2CCC[C@@H](Cn3nnc(-c4ccccn4)n3)C2)c1`, the Percent Effect was found to be 10.2%. As to `CCCS(=O)(=O)N1CCN(CCCO)CC1`, the Percent Effect amounted to 89.9%. Then `COCC(C)(O)CNC(=O)c1cc(-c2cc(OC)ccc2OC)nn1C` (centres undefined), with 1.19%; and `CC(Cc1cccc(F)c1)C(=O)NS(=O)(=O)c1cnn(C)c1` (centres undefined), with -5.21%; and `CC(NC(=O)N1CCCN(C)CC1)c1ccc(S(N)(=O)=O)cc1` (centres undefined), with 5.68%. Under `CN1CCOC(CNCC(=O)NCCc2ccc(F)cc2)C1` (centres undefined) stands 4.27%; under `CC(C)N(C)S(=O)(=O)c1ccc2c(c1)CCN(C(=O)c1ccccn1)C2`, -446%. Take `CCc1nc2n(n1)CC(NCc1nc3ccccc3o1)CC2` (centres undefined): the Percent Effect came to 2.97%. As to `CNC(=O)[C@@H](C)NC(=O)c1cc(-c2ccc(F)cc2)c(C)s1`, the Percent Effect was 2.33%. In the case of `CCn1cnnc1CNC(=O)c1ccc(Br)cc1F`, the Percent Effect is -10.5%. As for `CN1CCN(CCOc2ccc(NC(=O)c3ccoc3)cc2)CC1`, the Percent Effect was -4.02%. Then `O=C(c1cscn1)N1CCc2[nH]nc(Nc3ccccc3)c2C1`, with 10.9%.

Values taken from ChEMBL document CHEMBL3988442, “University of Dundee, Small-Polar-MMV Screening Library” (2021).
